Experiment [1] has as its system Plasmodium falciparum Sir2 (PF13_0152, Sir2A). The experiment is described as follows: Plasmodium falciparum Sir2A binding compounds – biochemical, small-molecule microarray, 635 nm fluorescence, primary screen (AID 1098).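 Also: score merges spot fluorescence intensity with its signal-to-noise ratio.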 The following applies: fluorescence 635 nm, higher = more signal.
A short description of experiment [2]: probe aDKK1 binding to arrayed compounds – biochemical, biotinylated probe, 635/667 nm fluorescence, primary screen (AID 1099).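 Also: score merges 667nm spot fluorescence with signal to noise across triplicate slides; reference of the scale not given here.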 The following applies: small-molecule microarray, higher = more signal.
The nature of experiment [3]: probe aCHRDL2 binding to arrayed compounds – biochemical, biotinylated probe, 635/667 nm fluorescence, primary screen (AID 1100). Particulars: small-molecule microarray, higher = more signal.
A short description of experiment [4]: change in splice reporter luminescence, either direction, cell-based, HEK293, spliceosome inhibition project, primary screen (AID 1101).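 Also: HEK293 cells carrying a splicing-competent luciferase reporter gene; test concentration not given here.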 The following applies: HEK293 splicing luciferase reporter, 24 h, higher = more signal, called active from +8 up or from −8 down. For orientation: A reporter such as luciferase makes a cellular process visible.
The target of experiment [5] is Fibroblast growth factor 10 (Homo sapiens) (UniProt O15520). Description: compounds binding fibroblast growth factor 10 – biochemical, small-molecule microarray, 635 nm fluorescence, primary screen (AID 1102). The following applies: FGF10 binding, fluorescence 635 nm, higher = more signal.
Fibroblast growth factor 10 (Homo sapiens), sequence (O15520 whole entry, looked up): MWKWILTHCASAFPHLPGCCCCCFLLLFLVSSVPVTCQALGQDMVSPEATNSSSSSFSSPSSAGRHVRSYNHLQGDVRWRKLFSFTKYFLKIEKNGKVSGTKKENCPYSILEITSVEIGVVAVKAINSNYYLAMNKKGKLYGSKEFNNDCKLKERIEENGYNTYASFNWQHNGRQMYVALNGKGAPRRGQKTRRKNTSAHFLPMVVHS
The test system of experiment [6] is glycogen synthase kinase-3 (GSK3A per assay name; protocol says GSK3B). The experiment is described as follows: compounds binding glycogen synthase kinase-3 – biochemical, small-molecule microarray, 635 nm fluorescence, GSK3A, primary screen (AID 1103). Also: the record names both GSK3A and GSK3B. Particulars: fluorescence 635 nm, higher = more signal.
Experiment [7] has as its target Epidermal growth factor receptor (Homo sapiens) (UniProt P00533). Description: compounds binding epidermal growth factor receptor – biochemical, small-molecule microarray, 635 nm fluorescence, primary screen (AID 1104).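 Also: score merges 667 nm emission intensity with spot signal to noise over triplicate slides.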 Particulars: EGFR binding, higher = more signal.
The target of experiment [8] is Follistatin-related protein 3 (Homo sapiens) (UniProt O95633). Description: compounds binding follistatin-related protein 3 – biochemical, small-molecule microarray, 635 nm fluorescence, primary screen (AID 1105).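 Also: score merges emission near 667 nm and signal to noise per printed spot across three slides.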 The following applies: FSTL3 binding, higher = more signal.
Follistatin-related protein 3 (Homo sapiens), sequence (O95633 whole entry, looked up): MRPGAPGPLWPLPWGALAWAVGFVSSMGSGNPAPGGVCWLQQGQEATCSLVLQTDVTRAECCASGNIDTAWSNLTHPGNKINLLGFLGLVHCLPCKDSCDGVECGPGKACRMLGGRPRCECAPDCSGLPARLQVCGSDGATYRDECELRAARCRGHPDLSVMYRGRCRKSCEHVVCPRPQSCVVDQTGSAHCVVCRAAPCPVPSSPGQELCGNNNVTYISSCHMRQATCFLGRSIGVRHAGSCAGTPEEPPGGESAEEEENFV
The target in experiment [9] is Dickkopf-related protein 1 (Homo sapiens) (UniProt O94907). Description: small molecules binding DKK1 protein – biochemical, small-molecule microarray, 635 nm fluorescence scan, primary screen (AID 1106).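 Also: score merges emission near 667 nm with signal to noise over three replicate slides.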 Particulars: higher = more signal.
Dickkopf-related protein 1 (Homo sapiens), sequence (O94907 whole entry, looked up): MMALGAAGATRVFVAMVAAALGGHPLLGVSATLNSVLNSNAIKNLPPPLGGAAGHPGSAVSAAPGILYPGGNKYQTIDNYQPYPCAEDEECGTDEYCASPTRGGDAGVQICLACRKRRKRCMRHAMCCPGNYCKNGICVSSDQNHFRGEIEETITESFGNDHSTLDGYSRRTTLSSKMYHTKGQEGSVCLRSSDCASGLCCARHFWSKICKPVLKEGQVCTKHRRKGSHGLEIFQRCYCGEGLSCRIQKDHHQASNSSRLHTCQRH
The test system of experiment [10] is Inhibin beta A chain (activin A). Description: small molecules binding activin A – biochemical, small-molecule microarray, 635 nm fluorescence scan, primary screen (AID 1107).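 Also: mouse activin A protein probed at 4.33 µg/mL on printed slides; score merges bound-protein fluorescence near 667 nm with spot signal-to-noise.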 The following applies: INHBA, higher = more signal.

Calls of active or inactive are those of the source.

Epidermal growth factor receptor (Homo sapiens), sequence (P00533 whole entry, looked up): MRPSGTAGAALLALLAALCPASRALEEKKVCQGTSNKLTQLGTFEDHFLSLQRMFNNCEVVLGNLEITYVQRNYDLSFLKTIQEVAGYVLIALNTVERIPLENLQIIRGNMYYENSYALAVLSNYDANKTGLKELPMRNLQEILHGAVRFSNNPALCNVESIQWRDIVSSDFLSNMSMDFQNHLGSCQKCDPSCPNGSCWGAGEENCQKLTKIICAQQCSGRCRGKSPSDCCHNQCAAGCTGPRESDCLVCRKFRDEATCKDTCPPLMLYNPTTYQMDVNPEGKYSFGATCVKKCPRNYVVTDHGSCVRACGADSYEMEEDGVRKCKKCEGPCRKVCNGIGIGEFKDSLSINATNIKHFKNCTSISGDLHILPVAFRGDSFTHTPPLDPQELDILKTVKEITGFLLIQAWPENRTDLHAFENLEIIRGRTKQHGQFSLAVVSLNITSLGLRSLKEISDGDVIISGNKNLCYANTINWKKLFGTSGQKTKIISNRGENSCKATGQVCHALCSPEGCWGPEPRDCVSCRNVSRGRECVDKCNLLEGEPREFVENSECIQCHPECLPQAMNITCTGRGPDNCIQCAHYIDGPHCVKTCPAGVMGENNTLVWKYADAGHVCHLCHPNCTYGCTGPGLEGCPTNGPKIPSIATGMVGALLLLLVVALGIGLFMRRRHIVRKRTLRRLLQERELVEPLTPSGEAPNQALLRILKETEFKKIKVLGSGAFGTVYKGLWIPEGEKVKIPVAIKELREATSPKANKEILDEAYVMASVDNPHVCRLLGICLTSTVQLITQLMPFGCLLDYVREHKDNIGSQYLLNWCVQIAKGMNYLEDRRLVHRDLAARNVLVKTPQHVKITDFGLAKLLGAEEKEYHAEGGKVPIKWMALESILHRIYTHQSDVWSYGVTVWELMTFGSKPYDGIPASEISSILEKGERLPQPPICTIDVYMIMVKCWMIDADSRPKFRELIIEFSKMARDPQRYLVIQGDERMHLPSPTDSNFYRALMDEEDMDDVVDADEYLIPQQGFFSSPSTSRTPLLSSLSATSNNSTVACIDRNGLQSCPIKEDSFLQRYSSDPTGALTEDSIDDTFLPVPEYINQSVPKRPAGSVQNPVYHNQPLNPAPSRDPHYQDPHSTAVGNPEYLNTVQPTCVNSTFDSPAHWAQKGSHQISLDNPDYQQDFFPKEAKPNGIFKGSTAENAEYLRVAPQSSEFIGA

Take `C=CCC(OC(C)=O)[C@@H]1[C@@H](N(Cc2ccc(-c3cccc(C(F)(F)F)c3)o2)C(=O)Cc2ccc(OC)cc2)c2cc(OCCCO)ccc2N1C(=O)c1ccc2ccccc2n1` (stereo not given in full): the composite z-score was 0.51 in [1]; -0.107 in experiment [2]; 0.621 in [3]; 0.104 in experiment [5]; -1.24 in experiment [6]; -0.567 in experiment [7]. In addition, the composite z-score was 0.0391 in experiment [8], 0.062 in [9] and 1.58 in experiment [10]. The z-score in experiment [4] was -0.492 (inactive).
On to `CO[C@H]1O[C@H](CO)[C@@H](OC(=O)Nc2ccc(C(F)(F)F)cc2)[C@H](OC(=O)Nc2ccccc2-c2ccccc2)[C@H]1OC(=O)Nc1ccccc1-c1ccccc1`, for which the composite z-score in experiment [1] was 1.29; in experiment [2], 0.13; in experiment [3], 0.411; in experiment [5], 1.52; in experiment [6], 1.35; in experiment [7], 0.223. Also, the composite z-score turned out to be 1.15 in [8], 0.162 in experiment [9] and 0.436 in [10]. The z-score in [4] was -1.03 (inactive).
As for `O=C1c2ccccc2[C@@]2(Cc3ccccc3N(Cc3ccccc3)C2=O)[C@H](c2ccc(CO)cc2)N1Cc1ccccc1`, the composite z-score was 1.45 in experiment [1]; 0.617 in [2]; 0.819 in experiment [3]; -0.74 in experiment [5]; -1.37 in [6]; -0.949 in [7]. Moreover, the composite z-score in experiment [8] was -0.604; in experiment [9], -0.868; in experiment [10] it was 0.58. For the same compound, the z-score in [4] is 1.18 (inactive).
As to `O=C1N(CCS(=O)(=O)c2ccccc2)c2ccccc2[C@@H]2OC(c3ccc(OCCCO)cc3)=N[C@]12CCS(=O)(=O)c1ccccc1`, the composite z-score came to 0.982 in [1]; 0.753 in experiment [2]; 0.585 in [3]; 0.989 in experiment [5]; 1.26 in experiment [6]; 0.917 in [7]. The composite z-score is 1.42 in experiment [8], 1.16 in experiment [9] and 0.878 in experiment [10]. Moreover, the z-score in [4] was -0.254 (inactive).
As for `CN(C)CCCC[C@@H]1NC(=O)[C@@H]2C[C@H](C(=O)NCc3ccc(F)cc3)[C@H](c3ccc(O)cc3)N2C1=O`, the composite z-score was 1.56 in experiment [1]; -0.126 in experiment [2]; -0.0292 in [3]; 1.47 in [5]; 0.941 in experiment [6]; 0.176 in experiment [7]. Besides, the composite z-score was 0.0719 in [8], 0.2 in experiment [9] and -1.43 in experiment [10]. For the same compound, the z-score in experiment [4] is 0.104 (inactive).
With `O=C1NC(=O)C2C1C=CC(C(O)c1ccc(F)cc1)N2Nc1ccccn1` (stereo not given), the composite z-score in [1] was 1.06; in experiment [2], -0.118; in experiment [3], 0.243; in [5], 0.138; in experiment [6], -0.371; in [7], 0.255. In addition, the composite z-score in experiment [8] was -0.0918; in experiment [9], 0.297; in [10], 0.877. Besides, in experiment [4], the z-score is 1.23 (inactive).
For `C=CCC(OC(C)=O)[C@@H]1[C@@H](N(Cc2ccc(-c3ccccc3)cc2)C(=O)c2ccc(-c3ccccc3)cc2)c2cc(OCCCO)ccc2N1C(=O)c1ccc2ccccc2n1` (stereo not given in full), the composite z-score in experiment [1] was 0.212; in experiment [2] it was 0.103; in [3] it was 0.168; in [5], 0.46; in [6], 0.213; in [7], -0.486. For the same compound, the composite z-score is 0.204 in experiment [8], -0.328 in [9] and 1.38 in [10]. Besides, the z-score in experiment [4] was -1.27 (inactive).
For `COCCOC(=O)N1C(=O)[C@@]2(c3cc(C#CCC(C(=O)OC)C(=O)OC)ccc31)[C@H](C(=O)N1CCc3cc(OC)c(OC)cc3C1)[C@H]1C(=O)O[C@H](c3ccccc3)[C@H](c3ccccc3)N1[C@@H]2c1ccc(O)cc1`, the composite z-score in experiment [1] was 0.86; in [2] it was 0.148; in experiment [3] it was 0.0085; in experiment [5], 1.24; in experiment [6] it was 0.636; in experiment [7] it was 0.868. Also, the composite z-score in [8] was determined as 1.47; in experiment [9], 1.62; in [10] it was 0.418. Moreover, in [4], the z-score was 1.5 (inactive).
As for `COc1cc(OC)c(C(O)C2C=CC3C(=O)N(c4ccccc4)C(=O)C3N2Nc2ccccc2F)cc1Br` (stereo not given), the composite z-score in [1] was 0.76; in experiment [2] it was 0.805; in [3] it was 0.95; in experiment [5] it was 0.97; in experiment [6], 0.0826; in experiment [7], 0.256. The composite z-score is 1.45 in [8], -0.351 in experiment [9] and 0.625 in experiment [10]. Moreover, in experiment [4], the z-score is 0.484 (inactive).
As for `C=C(CCCC)C(=O)CC[C@H](OC(=O)c1cccnc1)c1ccc(CO)o1`, the composite z-score in [1] is 1.3; in [2], -0.013; in experiment [3] it was -0.519; in experiment [5], 1.13; in experiment [6] it was 1.17; in experiment [7] it was 0.266. Moreover, the composite z-score in experiment [8] worked out at 1.3; in [9], 1.36; in experiment [10], 1.19. Further, in [4], the z-score was 0.981 (inactive).
On to `COC(=O)[C@]1(CO)N=C(c2ccc(OCCCO)cc2)O[C@@H]1c1ccccc1CN=[N+]=[N-]`, for which the composite z-score was 0.853 in experiment [1]; 0.109 in [2]; 0.292 in experiment [3]; 0.0716 in [5]; 0.421 in experiment [6]; -0.237 in [7]. The composite z-score in experiment [8] was 0.0239; in experiment [9], 0.102; in experiment [10], 0.193. The z-score in experiment [4] is 0.706 (inactive).

The values above are taken from PubChem BioAssay.
